# Screening data: PubChem, The Scripps Research Institute Molecular Screening Center
# FBW7 activator = activators of human E3 ligase FBW7. Q969H0. AlphaScreen FBW7–phospho-cyclin E peptide binding, activator screen. normalized activity (activation), % at 26.1 µM. 650,000 compounds, 0.13% hits; in the data active = normalized activity above about 1.9%;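 also: purified mutant Fbw7 with reduced substrate affinity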
# TEAD-YAP inh = TEAD-YAP interaction inhibition; HEK-TIYL cells, TEAD-Gal4/YAP UAS-luciferase luminescence; inhibition, % at 9.12 µM; 640,000 compounds, 1.4% hits; in the data active = inhibition above about 32%
# GPR151 activ = human GPR151 activation; Q8TDV0; PathHunter beta-arrestin GPR151 cells, luminescence; activation, % at 11.2 µM; 650,000 compounds, 1% hits; in the data active = activation above about 4.9%
# MITF inh = human MITF inhibition, primary screen. inhibition, % at 2.6 µM. 650,000 compounds, 0.91% hits. AID 1259374. AlphaScreen MITF homodimerization, bead proximity signal. O75030; in the data active = inhibition above about 50%
# Hits are given with their value; – = inactive; ! = not active in a repeat. Sampled rows, rich in hits. Any-hit rate of the full collection: about 3.4%.
SMILES,FBW7 activator,TEAD-YAP inh,GPR151 activ,MITF inh
COc1ccc(C2C(C#N)=C(N)Oc3c2sc2ccccc32)cc1[N+](=O)[O-] (configuration not stated),–,–,–,–
CC(=O)Nc1cc(-c2ccc(C)cc2)[nH]n1,1.9,–,–,–
CCOC(=O)c1ccc(NC(=O)c2cn(CCC#N)nc2-c2ccc(F)cc2)cc1,–,–,–,–
Nc1ccc(-c2ccccc2)cc1[N+](=O)[O-],–,–,–,–
C=CCn1c(C)cc(C(=O)COc2ccc(C)nc2[N+](=O)[O-])c1C,–,–,–,–
CCc1cccc(CC)c1NC(=O)c1cc(S(=O)(=O)N2CCN(c3ccccc3OC)CC2)ccc1F,–,–,–,–
COc1ccccc1C(NC(C)=O)c1ccc2cccnc2c1O (configuration not stated),–,33,–,57
O=C(NC1CCC(CC2CCC(NC(=O)c3ccncc3)CC2)CC1)c1ccncc1 (configuration not stated),–,32,–,–
CC(NC(=O)c1cc(COc2ccc3ncccc3c2)on1)c1ccc(F)cc1 (configuration not stated),–,38,–,–
O=C(Nc1ccc(-c2cn3ccsc3n2)cc1)c1cccnc1Cl,–,46.0,–,–
Cc1ccc(-c2cccc3cnc(Nc4ccc(-n5cnc(C)n5)cc4)nc23)cn1,–,61,–,–
CNC[C@H](O)c1ccc(O)c(O)c1,–,–,–,56!
Cc1nc(C)n(-c2ccc(Nc3nccc(-c4cncc5ccccc45)n3)cc2)n1,–,81,–,–
COc1cc(Nc2nc(Cl)nc3c2ncn3-c2ccsc2)cc(OC)c1OC,–,35,–,–
CCOC(=O)c1c(NC(=O)/C=C\C(=O)O)sc2c1CCC(CC)C2 (configuration not stated),–,43,–,–
O=C1NC(=S)N(Cc2ccco2)C(=O)/C1=C\N1CCOCC1,–,–,–,75
Cc1cc(C=C2C(=O)NC(=O)NC2=O)c(C)n1-c1ccc(C(=O)O)c(Cl)c1,–,–,–,54
CN1CCOc2cc(S(=O)(=O)NCCc3ccc(Cl)cc3)ccc21,–,–,–,–
CN(C)S(=O)(=O)c1ccc(C(=O)Nc2sc3c(c2C(N)=O)CC(C)(C)NC3(C)C)cc1,–,–,–,–
CC(=O)c1ccccc1-c1ccc2c(c1)CC(CNC(=O)c1ccc3c(c1)OCCO3)O2 (configuration not stated),–,37,–,–
NC(=O)c1cncc(-c2ccc(C(=O)NC3CC3)cc2)c1,–,–,–,–
COc1cc(OC)c(OC)cc1CN1CCSCC1,–,–,–,–
Cc1nc2ccccn2c1-c1csc(Nc2ccc(N)cc2)n1,–,54,–,–
COc1cc(OC)nc(CSc2ccc(NC(=O)CCl)cc2)n1,–,36,–,–
COc1ccc(/C=N/NC(=O)CSCc2ccc(Cl)cc2)cc1OC,–,–,–,–
SMILES,FBW7 activator,TEAD-YAP inh,GPR151 activ,MITF inh
O=C(Nc1ccc(O)cc1)c1c(O)c2c([nH]c1=O)CCCC2,–,68,–,–
NS(=O)(=O)c1ccc(NC(=O)c2cc(-c3ccccc3)nc3ccccc23)cc1,1.9,–,–,–
COC(=O)c1c(NC(=O)c2ccc(S(=O)(=O)N(C)C)cc2)sc2c1CCN(C(C)=O)C2,–,–,–,–
COc1ccc2c(CC(=O)N3CCc4ccccc4C3)cc(=O)oc2c1,–,–,–,–
CC1(Cc2ccc(S(C)(=O)=O)cc2)C(=O)Nc2ccc(-c3cccnc3)cc21 (configuration not stated),–,–,–,–
Cc1ccccc1N=Cc1sc2ccccc2c1O,–,53,–,–
O=C(CCl)Nc1ccc(OC(F)F)cc1,–,35.0,–,–
CCN1C(=O)CC(C(=O)Nc2cccc(Cl)c2)SC1=Nc1ccc(C(=O)OC)cc1 (configuration not stated),–,–,–,–
Cc1cc(NCCN2CCOCC2)nc(-c2cccc(N)c2)n1,–,–,–,–
COc1cc(OC)cc(C(=O)N2CCN(Cc3ccc(C)cc3)CC2)c1,–,–,–,–
